Measurements published in PubChem BioAssay (NCI).
Compounds without any hit were thinned out: in the full panel of roughly 79,000, 15% have a hit. Active and inactive are the calls of the source. Rule as the data show it: active = growth inhibition above about 70%; inactive = the rest.

Tests used:
[1] = NCI Yeast Anticancer Drug Screen. Data for the mlh1 strain (AID 171);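 also: 0% = growth of vehicle-treated control cultures of the same strain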; details: S. cerevisiae mlh1 strain growth inhibition, active compounds read high
Outline: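 Growth of the mutant yeast strain after compound exposure, expressed as inhibition relative to vehicle-only controls.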

[2] = NCI Yeast Anticancer Drug Screen. Data for the sgs1 strain (AID 173);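 also: 0% = growth of vehicle-only control cultures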; details: S. cerevisiae sgs1 mutant, active compounds read high
Outline: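 Growth of a yeast strain bearing a defined genetic alteration is measured after compound treatment. Inhibition is expressed relative to vehicle-only controls.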

[3] = NCI Yeast Anticancer Drug Screen. Data for the mlh1 rad18 strain (AID 175); details: S. cerevisiae mlh1 rad18 strain growth inhibition, active compounds read high
Outline: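 Read-out is yeast growth inhibition, calculated against vehicle-only controls. The compound was applied to a strain engineered with DNA damage repair alterations.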

[4] = NCI Yeast Anticancer Drug Screen. Data for the rad52 strain (AID 147);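 also: 0% = growth of vehicle-treated control cultures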; details: S. cerevisiae rad52 mutant growth inhibition, active compounds read high
Outline: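 Compounds are applied to a genetically defined yeast strain lacking normal DNA damage repair, and inhibition of growth is expressed relative to cultures given vehicle only.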

[5] = NCI Yeast Anticancer Drug Screen. Data for the wt1 strain (AID 149);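 also: 0% = growth of vehicle-treated wt1 cultures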; details: S. cerevisiae wt1 strain (SPY 50644) growth inhibition, active compounds read high
Outline: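 Measured: growth of wt1 yeast under compound versus vehicle treatment, reported as inhibition.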

[6] = NCI Yeast Anticancer Drug Screen. Data for the rad50EPP+ strain (AID 151);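 also: 0% = growth of vehicle-treated control cultures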; details: S. cerevisiae rad50 mutant strain, active compounds read high
Outline: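 Compounds were applied to the rad50EPP+ yeast strain, which bears a defined DNA repair alteration, and growth inhibition was determined relative to vehicle-treated cultures.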

[7] = NCI Yeast Anticancer Drug Screen. Data for the rad50 strain (AID 155);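 also: 0% = growth of vehicle-only cultures of the same strain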; details: S. cerevisiae rad50 strain growth inhibition, active compounds read high
Outline: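 Growth of the mutant yeast was measured after compound exposure and referenced to vehicle-treated cultures.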

[8] = NCI Yeast Anticancer Drug Screen. Data for the mec2-1 strain (AID 157); details: S. cerevisiae mec2-1 strain, active compounds read high
Outline: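 Strain: mec2-1 (DNA repair/cell cycle alteration). Compound exposure, then growth measured; inhibition expressed relative to vehicle.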

[9] = NCI Yeast Anticancer Drug Screen. Data for the rad14 strain (AID 159);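 also: 0% = growth of vehicle-treated control cultures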; details: S. cerevisiae rad14 strain growth inhibition, active compounds read high
Outline: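 Here, inhibition of yeast growth was measured after compound exposure, using a strain with a genetic defect in DNA damage repair and vehicle-treated cultures as the reference.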

[10] = NCI Yeast Anticancer Drug Screen. Data for the sgs1 mgt1 strain (AID 161);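 also: 0% = growth of cultures given vehicle only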; details: S. cerevisiae sgs1 mgt1 strain, active compounds read high
Outline: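 Test agents were incubated with a DNA-repair-mutant yeast strain. Growth was then read and compared against vehicle-treated controls.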

[11] = NCI Yeast Anticancer Drug Screen. Data for the CLN2oe strain (AID 163);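 also: 0% = growth of vehicle-only control cultures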; details: S. cerevisiae CLN2oe strain, active compounds read high
Outline: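 Growth of a genetically modified yeast strain is measured after compound exposure and compared with cultures given vehicle alone.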

[12] = NCI Yeast Anticancer Drug Screen. Data for the cln2 rad14 strain (AID 165);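 also: 0% = growth equal to vehicle treated cultures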; details: S. cerevisiae cln2 rad14 strain, active compounds read high
Outline: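 Compounds are applied to the cln2 rad14 yeast strain, and growth is then compared with that of vehicle-treated cultures to give inhibition.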

[13] = NCI Yeast Anticancer Drug Screen. Data for the bub3 strain (AID 167); details: S. cerevisiae bub3 mutant strain, active compounds read high
Outline: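 Whole-cell yeast assay. The mutant strain was incubated with compounds, and growth inhibition was determined by comparison with vehicle-treated cells.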

[14] = NCI Yeast Anticancer Drug Screen. Data for the wt2 strain (AID 169);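 also: 0% = growth of vehicle-treated yeast cultures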; details: S. cerevisiae wt2 strain growth inhibition, active compounds read high
Outline: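 This strain belongs to a panel of yeast strains with defined genetic alterations in DNA damage repair or cell cycle control. Compounds are applied, and growth inhibition is measured against vehicle-treated cultures.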

[15] = NCI Yeast Anticancer Drug Screen. Data for the rad18 strain (AID 177); details: S. cerevisiae rad18 mutant growth inhibition, active compounds read high
Outline: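 Growth of the mutant yeast strain after compound exposure, normalised to vehicle-only cultures.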

[16] = at 5.0 µM (retest, dose inferred, filed as 0.5)
[17] = at 50.0 µM (retest, dose inferred, filed as 5.0)

Measured: growth inhibition

C/C(=N\NC(=S)NNC(=S)N(C)c1ccccc1)c1ccccn1
inactive: [1]; at 1.2 µM 21% | [1]; at 3.7 µM 41% | [2]; at 1.2 µM 13% | [2]; at 3.7 µM 64% | [3]; [16] 27%
active: [1]; at 11.0 µM 97% | [1]; at 33.0 µM 98% | [1]; at 100.0 µM 83% | [2]; at 11.0 µM 98% | [2]; at 33.0 µM 98% | [2]; at 100.0 µM 88% | [3]; [17] 99% | [3]; at 50.0 µM 84.5%

S=c1nc(Cl)cc2[nH]c(Cl)cn12
inactive: [4]; at 1.2 µM 2% | [4]; at 3.7 µM 6% | [4]; at 11.0 µM 14% | [4]; at 33.0 µM 43% | [5]; at 1.2 µM -3% | [5]; at 3.7 µM -3% | [5]; at 11.0 µM -2% | [5]; at 33.0 µM 13% | [5]; at 100.0 µM 42% | [6]; at 1.2 µM 4% | [6]; at 3.7 µM 18% | [6]; at 11.0 µM 44% | [7]; at 1.2 µM 7% | [7]; at 3.7 µM 9% | [7]; [16] -132% | [7]; at 11.0 µM 27% | [8]; at 1.2 µM 3% | [8]; at 3.7 µM 4% | [8]; [16] -46% | [8]; at 11.0 µM 13% | [8]; at 33.0 µM 24% | [8]; [17] -8% | [9]; at 1.2 µM 1% | [9]; at 3.7 µM -1% | [9]; at 11.0 µM 10% | [9]; at 33.0 µM 20% | [9]; at 100.0 µM 59% | [10]; [16] -61% | [10]; [17] 3% | [10]; at 50.0 µM 47.4% | [11]; at 1.2 µM 1% | [11]; at 3.7 µM -1% | [11]; at 11.0 µM 3% | [11]; at 33.0 µM 3% | [11]; at 100.0 µM 60% | [12]; [16] -57% | [12]; [17] -39% | [13]; at 1.2 µM -4% | [13]; at 3.7 µM -3% | [13]; [16] -30% | [13]; at 11.0 µM 9% | [13]; at 33.0 µM 30% | [13]; [17] 44% | [14]; at 1.2 µM 2% | [14]; at 3.7 µM 3% | [14]; at 11.0 µM 5% | [14]; at 33.0 µM 11% | [1]; at 1.2 µM 8% | [1]; at 3.7 µM 1% | [1]; at 11.0 µM 5% | [1]; at 33.0 µM 19% | [2]; at 1.2 µM 3% | [2]; at 3.7 µM 3% | [2]; at 11.0 µM 15% | [2]; at 33.0 µM 42% | [3]; [16] -117% | [3]; [17] 10% | [15]; at 1.2 µM 1% | [15]; at 3.7 µM 3% | [15]; at 11.0 µM 14% | [15]; at 33.0 µM 44%
active: [4]; at 100.0 µM 93% | [6]; at 33.0 µM 89% | [6]; at 100.0 µM 98% | [7]; at 33.0 µM 73% | [7]; [17] 75% | [7]; at 50.0 µM 78.8% | [7]; at 100.0 µM 98% | [8]; at 50.0 µM 82.5% | [8]; at 100.0 µM 80% | [12]; at 50.0 µM 76.6% | [13]; at 50.0 µM 78.5% | [13]; at 100.0 µM 94% | [14]; at 100.0 µM 83% | [1]; at 100.0 µM 90% | [2]; at 100.0 µM 99% | [3]; at 50.0 µM 96.5% | [15]; at 100.0 µM 96%

CN(N=O)c1ccc(/C=C/c2ccnc3ccccc23)cc1
active: [4]; at 33.0 µM 85% | [4]; at 100.0 µM 96% | [6]; at 33.0 µM 90% | [6]; at 100.0 µM 98% | [7]; at 33.0 µM 89% | [7]; [17] 87% | [7]; at 50.0 µM 95.8% | [7]; at 100.0 µM 95% | [8]; at 100.0 µM 90% | [9]; at 100.0 µM 71% | [14]; at 100.0 µM 81% | [1]; at 100.0 µM 86% | [2]; at 100.0 µM 90% | [3]; at 50.0 µM 78.6% | [15]; at 100.0 µM 91%
inactive: [4]; at 1.2 µM 2% | [4]; at 3.7 µM 9% | [4]; at 11.0 µM 35% | [5]; at 1.2 µM 0% | [5]; at 3.7 µM 2% | [5]; at 11.0 µM 8% | [5]; at 33.0 µM 20% | [5]; at 100.0 µM 57% | [6]; at 1.2 µM 7% | [6]; at 3.7 µM 26% | [6]; at 11.0 µM 68% | [7]; at 1.2 µM 5% | [7]; at 3.7 µM 14% | [7]; [16] 23% | [7]; at 11.0 µM 42% | [8]; at 1.2 µM 3% | [8]; at 3.7 µM 5% | [8]; [16] 7% | [8]; at 11.0 µM 13% | [8]; at 33.0 µM 34% | [8]; [17] 32% | [8]; at 50.0 µM 42.5% | [9]; at 1.2 µM 3% | [9]; at 3.7 µM 3% | [9]; at 11.0 µM 10% | [9]; at 33.0 µM 24% | [10]; [16] 8% | [10]; [17] 43% | [10]; at 50.0 µM 47.3% | [11]; at 1.2 µM 3% | [11]; at 3.7 µM -4% | [11]; at 11.0 µM 5% | [11]; at 33.0 µM 15% | [11]; at 100.0 µM 56% | [12]; [16] -10% | [12]; [17] 12% | [12]; at 50.0 µM 19.6% | [13]; at 1.2 µM -3% | [13]; at 3.7 µM 3% | [13]; [16] 4% | [13]; at 11.0 µM 16% | [13]; at 33.0 µM 32% | [13]; [17] 25% | [13]; at 50.0 µM 37% | [13]; at 100.0 µM 68% | [14]; at 1.2 µM -4% | [14]; at 3.7 µM 1% | [14]; at 11.0 µM 7% | [14]; at 33.0 µM 28% | [1]; at 1.2 µM 3% | [1]; at 3.7 µM 5% | [1]; at 11.0 µM 13% | [1]; at 33.0 µM 31% | [2]; at 1.2 µM -2% | [2]; at 3.7 µM 3% | [2]; at 11.0 µM 10% | [2]; at 33.0 µM 55% | [3]; [16] 3% | [3]; [17] 68% | [15]; at 1.2 µM 0% | [15]; at 3.7 µM 2% | [15]; at 11.0 µM 16% | [15]; at 33.0 µM 55%
